High-throughput results as filed in PubChem.
Many of the other results were omitted from the sample, so hits are more common in it than they were.
LmPK inhibitor: blocks Leishmania mexicana pyruvate kinase activity. Potency, µM (series often up to 57.5 µM), usual class: inhibitors. AID 1721. hit rate 0.37% among 290,000. purified LmPK, Kinase-Glo ATP luminescence, 1 h
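qHTS format; LmPK 0.1 nM; substrates PEP 0.5 mM and ADP 0.1 mM. One-hour room-temperature incubation, then coupled luciferase luminescence; 0.5 nM enzyme wells mark activation.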
FBPA Giardia inh: Giardia lamblia aldolase inhibition; AID 2451; hit rate 0.71% among 290,000; Potency, µM (top dose mostly 59.6 µM), hits mostly inhibitors; purified Giardia FBPA; further: nearly all actives have a fitted effect of over 55% in size
Target sequence (A8B2U2 whole entry, looked up): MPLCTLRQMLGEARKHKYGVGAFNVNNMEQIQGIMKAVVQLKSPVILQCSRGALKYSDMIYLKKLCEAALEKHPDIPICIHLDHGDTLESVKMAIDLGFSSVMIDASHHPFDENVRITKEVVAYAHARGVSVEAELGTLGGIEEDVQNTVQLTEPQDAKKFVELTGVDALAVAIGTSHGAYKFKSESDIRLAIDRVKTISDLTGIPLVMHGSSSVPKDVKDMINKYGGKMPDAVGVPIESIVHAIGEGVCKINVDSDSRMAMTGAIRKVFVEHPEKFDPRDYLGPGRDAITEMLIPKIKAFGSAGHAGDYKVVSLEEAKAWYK
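40 nM FBPA preincubated 10 min at RT with compound (up to 57.5 uM final), then substrate plus GAPDH/TPI/NAD/arsenate coupling and diaphorase/resazurin added. Fluorescence read after 20 min at RT, 525/598 nm.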
TbPYK inhibitor: T. brucei pyruvate kinase inhibition; Q57TT1; TbPYK enzyme, Kinase-Glo Plus ATP luminescence, 45 min; Potency, µM (series often up to 76.8 µM), usual class: inhibitors; hit rate 0.12% among 410,000; AID 624173; further: nearly all actives have a fitted effect of over 50% in size
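T. brucei PYK with substrate was exposed to pin-transferred compounds across a concentration series, then started with 130 uM ADP (final). After 45 min at room temperature, Kinase-Glo Plus luminescence was read, normalized and curve-fitted.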
Shiga inhibitor: Shiga toxin inhibition; Vero cells, Shiga toxin protein synthesis inhibition reporter; inhibition, % at 38.7 µM; hit rate 9.2% among 290,000; in the data active means inhibition mostly above about 28%, no sharp cut-off; inactive means mostly below about 43%
Sm TGR inh: blocks Schistosoma mansoni thioredoxin glutathione reductase | hit rate 3% among 360,000 | purified TGR, DTNB reduction, TNB absorbance 405 nm | Q962Y6 | Potency, µM (series often up to 114 µM), actives largely listed as inhibitors; further: nearly all actives have a fitted effect of over 60% in size
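TGR 20 nM + NADPH 100 uM (dispensed conc.), cpd preinc 15 min RT; start with NADPH (500 uM addition) then DTNB (15 mM addition). Kinetic TNB absorbance, 405 nm filter. Four-parameter Hill fit across titration.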
Cycloheximide cs: counter-screen for Shiga toxin inhibitors: cycloheximide protein synthesis inhibition. hit rate 12% among 300,000. max response, %. cell reporter, cycloheximide protein synthesis inhibition counterscreen; in the data active means max response mostly above about 13%, no sharp cut-off; inactive means mostly below about 14%; further: read at 38.3 µM for the half of the compounds with a filed dose
A number is an active result. Unless noted, the call rests on the fitted dose curve; in most records, active means well fitted curve in the direction sought with a large enough effect; inconclusive means small, poorly fitted or top-dose-only effect, or another doubt; inactive means no such curve, though single readings can be large; an effect the other way counts as inactive or inconclusive.

Results for CCCCC[C@H](O)/C=C\[C@H]1[C@H](C/C=C\CCCC(=O)O)[C@@H](O)C[C@H]1O (tested in a mixture with another compound) ?
FBPA Giardia inh: inactive; TbPYK inhibitor: inactive

How did CCSc1oc(-c2ccco2)nc1S(=O)(=O)c1ccc(C)cc1 do in these assays?
LmPK inhibitor: inactive; FBPA Giardia inh: inactive; TbPYK inhibitor: inactive; Shiga inhibitor: inactive; Sm TGR inh: 39.8µM; Cycloheximide cs: inactive

How did O=C1CCC(=O)N1c1ccc(-c2nc3ccccc3s2)cc1 do in these assays?
LmPK inhibitor: inconclusive; FBPA Giardia inh: inactive; TbPYK inhibitor: inactive; Shiga inhibitor: 62.4; Sm TGR inh: inactive; Cycloheximide cs: 34.6

How did Cc1ccc(C)c(-c2nn(CC(=O)Nc3cc(F)ccc3F)c(=O)c3c2CCCC3)c1 do in these assays?
TbPYK inhibitor: inactive; Sm TGR inh: inactive

Results for O=C(Nc1ccc2nccnc2c1)c1cnccn1 ?
LmPK inhibitor: inactive; FBPA Giardia inh: inactive; TbPYK inhibitor: inactive; Shiga inhibitor: 46.9; Sm TGR inh: inactive; Cycloheximide cs: 19.3

Results for COc1ccc2[nH]c(C)c(CN3CCCCC3)c(=O)c2c1 ?
LmPK inhibitor: inactive; FBPA Giardia inh: inactive; TbPYK inhibitor: inactive; Shiga inhibitor: inactive; Sm TGR inh: inactive; Cycloheximide cs: inactive

What do the screens show for `N#C/C(=C\c1ccc(N2CCOCC2)o1)C(=O)NC1CCCCC1`?
LmPK inhibitor: inactive; FBPA Giardia inh: inactive; TbPYK inhibitor: inactive; Shiga inhibitor: 46.0; Sm TGR inh: 35.5µM; Cycloheximide cs: 22.7

What do the screens show for `O=c1c(Cl)c(N/N=C/c2ccc(Cl)cc2)cnn1-c1ccccc1`?
LmPK inhibitor: inactive; FBPA Giardia inh: inactive; TbPYK inhibitor: inactive; Shiga inhibitor: inactive; Sm TGR inh: inactive; Cycloheximide cs: inactive

Results for O=C(Cc1cccc(NC(=O)C2CCCN(C(=O)C3CCCC3)C2)c1)Nc1ccc(C(=O)N2CCOCC2)cc1 (centres undefined) ?
TbPYK inhibitor: inactive

Results for O=C1c2ccc([N+](=O)[O-])cc2S(=O)(=O)N1Cc1ccccc1 ?
LmPK inhibitor: inactive; FBPA Giardia inh: inactive; TbPYK inhibitor: inactive; Shiga inhibitor: inactive; Sm TGR inh: 17.8µM; Cycloheximide cs: inactive

Results for COC(=O)C[C@]1(C(=O)OC)CN(C#N)N(c2ccc(Cl)cc2)C12c1ccccc1-c1ccccc12 ?
LmPK inhibitor: inactive; FBPA Giardia inh: inactive; TbPYK inhibitor: inactive; Shiga inhibitor: inactive; Sm TGR inh: inactive; Cycloheximide cs: inactive

Results for CCN(CC)CC(C)(C)COC(=O)c1oc2ccccc2c1C ?
LmPK inhibitor: inactive; FBPA Giardia inh: inactive; TbPYK inhibitor: inactive; Shiga inhibitor: 43; Sm TGR inh: inactive; Cycloheximide cs: inactive

How did O=S(=O)(Cc1ccccc1)N1CCc2ccccc21 do in these assays?
LmPK inhibitor: inactive; FBPA Giardia inh: inactive; Shiga inhibitor: 33.7; Sm TGR inh: inconclusive; Cycloheximide cs: 13.1

Results for C=CCn1c(O)c(C(C)=NCCO)c(=O)[nH]c1=O ?
LmPK inhibitor: inactive; FBPA Giardia inh: inactive; TbPYK inhibitor: inactive; Shiga inhibitor: inactive; Sm TGR inh: inactive; Cycloheximide cs: inactive

Results for CCN1CCN(C(=O)/C=C/c2ccc(F)cc2)CC1 ?
TbPYK inhibitor: inactive

Results for O=C(NC12CC3CC(CC(C3)C1)C2)N1CCC(O)CC1 ?
LmPK inhibitor: inactive; FBPA Giardia inh: inactive; TbPYK inhibitor: inactive; Shiga inhibitor: inactive; Sm TGR inh: inactive; Cycloheximide cs: inactive

How did CCCn1c(=O)c2sccc2n2c(CCCC(=O)Nc3ccc(Oc4ccc(Cl)cc4)cc3)nnc12 do in these assays?
TbPYK inhibitor: inactive; Sm TGR inh: inactive

Results for CCC(=NCCN1CCOCC1)c1c(O)n(-c2ccccc2C)c(=O)[nH]c1=O ?
LmPK inhibitor: inactive; FBPA Giardia inh: inactive; TbPYK inhibitor: inactive; Shiga inhibitor: inactive; Sm TGR inh: 28.2µM; Cycloheximide cs: inactive

What do the screens show for `COC(=O)[C@@H]1[C@@H](C(=O)OC)C2(c3ccccc3-c3ccccc32)N(c2ccc(Cl)cc2)N1C#N`?
LmPK inhibitor: inactive; FBPA Giardia inh: inactive; TbPYK inhibitor: inactive; Shiga inhibitor: inactive; Sm TGR inh: 2.82µM; Cycloheximide cs: inactive

How did CN(C)c1ccc(N=Nc2ccccc2C(=O)OCC(=O)N(C)c2ccccc2)cc1 do in these assays?
LmPK inhibitor: inactive; FBPA Giardia inh: inactive; TbPYK inhibitor: inactive; Shiga inhibitor: inactive; Sm TGR inh: inactive; Cycloheximide cs: 34

What do the screens show for `O=C(O)C(CCc1ccccc1)N1CCOCC1` (centres undefined)?
TbPYK inhibitor: inactive
